Test results taken from PubChem BioAssay (NCI).
About 79,000 compounds went through this panel and 15% of them were active in at least one assay; those are over-represented in the sample as a whole. Active and inactive are the calls of the source. No stated cut-off is given here; in the data, active means growth inhibition above about 70%; inactive means the rest.

Assays:
[1] = NCI Yeast Anticancer Drug Screen. Data for the rad52 strain (AID 147);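 further: 0% = growth of vehicle-treated control cultures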; settings: S. cerevisiae rad52 mutant growth inhibition, stronger effect = higher value
In short: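 Read-out: growth inhibition versus vehicle-treated controls. Cells were a DNA repair-deficient yeast strain treated with compounds.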

[2] = NCI Yeast Anticancer Drug Screen. Data for the wt1 strain (AID 149);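 further: 0% = growth of vehicle-treated wt1 cultures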; settings: S. cerevisiae wt1 strain (SPY 50644) growth inhibition, stronger effect = higher value
In short: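 Readout: yeast growth inhibition, normalised to vehicle controls, in the wt1 strain exposed to test compounds.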

[3] = NCI Yeast Anticancer Drug Screen. Data for the rad50EPP+ strain (AID 151);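 further: 0% = growth of vehicle-treated control cultures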; settings: S. cerevisiae rad50 mutant strain, stronger effect = higher value
In short: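 Growth inhibition read against vehicle controls in rad50EPP+ yeast, a strain altered in DNA damage repair, after compound exposure.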

[4] = NCI Yeast Anticancer Drug Screen. Data for the mgt1 strain (AID 153); settings: S. cerevisiae mgt1 mutant growth inhibition, stronger effect = higher value
In short: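 mgt1 yeast grown with test compound; read-out is growth inhibition versus vehicle-treated cultures.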

[5] = NCI Yeast Anticancer Drug Screen. Data for the rad50 strain (AID 155);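 further: 0% = growth of vehicle-only cultures of the same strain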; settings: S. cerevisiae rad50 strain growth inhibition, stronger effect = higher value
In short: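 Compounds were tested on a yeast strain with an engineered DNA damage repair alteration; the reported value is growth inhibition normalised to vehicle treatment.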

[6] = NCI Yeast Anticancer Drug Screen. Data for the mec2-1 strain (AID 157); settings: S. cerevisiae mec2-1 strain, stronger effect = higher value
In short: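 Yeast mec2-1 mutant treated with compound. Readout: growth inhibition vs vehicle controls.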

[7] = NCI Yeast Anticancer Drug Screen. Data for the rad14 strain (AID 159);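 further: 0% = growth of vehicle-treated control cultures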; settings: S. cerevisiae rad14 strain growth inhibition, stronger effect = higher value
In short: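 Compound-treated yeast with a defined DNA-repair lesion; growth inhibition normalised to vehicle-treated cultures.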

[8] = NCI Yeast Anticancer Drug Screen. Data for the sgs1 mgt1 strain (AID 161);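 further: 0% = growth of cultures given vehicle only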; settings: S. cerevisiae sgs1 mgt1 strain, stronger effect = higher value
In short: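 Read-out: growth inhibition vs vehicle controls. Cells: mutant yeast strain deficient in DNA damage repair.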

[9] = NCI Yeast Anticancer Drug Screen. Data for the CLN2oe strain (AID 163);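 further: 0% = growth of vehicle-only control cultures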; settings: S. cerevisiae CLN2oe strain, stronger effect = higher value
In short: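 Read-out: yeast growth inhibition, expressed relative to vehicle-only controls. The strain bears an engineered cell-cycle alteration.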

[10] = NCI Yeast Anticancer Drug Screen. Data for the cln2 rad14 strain (AID 165);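 further: 0% = growth equal to vehicle treated cultures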; settings: S. cerevisiae cln2 rad14 strain, stronger effect = higher value
In short: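 cln2 rad14 yeast strain; compound exposure; growth inhibition read vs vehicle controls.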

[11] = NCI Yeast Anticancer Drug Screen. Data for the bub3 strain (AID 167); settings: S. cerevisiae bub3 mutant strain, stronger effect = higher value
In short: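 Growth of a checkpoint-deficient yeast mutant is measured after compound exposure. Values represent inhibition relative to vehicle.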

[12] = NCI Yeast Anticancer Drug Screen. Data for the wt2 strain (AID 169);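 further: 0% = growth of vehicle-treated yeast cultures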; settings: S. cerevisiae wt2 strain growth inhibition, stronger effect = higher value
In short: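 Read-out: growth inhibition versus vehicle-treated control cultures after compound exposure of the yeast strain.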

[13] = NCI Yeast Anticancer Drug Screen. Data for the mlh1 strain (AID 171);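 further: 0% = growth of vehicle-treated control cultures of the same strain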; settings: S. cerevisiae mlh1 strain growth inhibition, stronger effect = higher value
In short: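 Read-out: growth inhibition versus vehicle controls. Strain: engineered yeast with a defined DNA repair or cell cycle defect, compound-treated.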

[14] = NCI Yeast Anticancer Drug Screen. Data for the sgs1 strain (AID 173);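 further: 0% = growth of vehicle-only control cultures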; settings: S. cerevisiae sgs1 mutant, stronger effect = higher value
In short: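 Read-out: yeast growth inhibition relative to vehicle controls, following compound exposure of a strain with a defined DNA repair/cell cycle alteration.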

[15] = NCI Yeast Anticancer Drug Screen. Data for the mlh1 rad18 strain (AID 175); settings: S. cerevisiae mlh1 rad18 strain growth inhibition, stronger effect = higher value
In short: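 Yeast w/ defined DNA-repair lesions; compound exposure; growth vs vehicle controls → % inhibition.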

[16] = NCI Yeast Anticancer Drug Screen. Data for the rad18 strain (AID 177); settings: S. cerevisiae rad18 mutant growth inhibition, stronger effect = higher value
In short: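 Readout: growth inhibition vs vehicle controls. Cells: genetically altered yeast strain, DNA repair defect.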

[17] = at 5.0 µM (retest, dose inferred, filed as 0.5)
[18] = at 50.0 µM (retest, dose inferred, filed as 5.0)

Measured: growth inhibition

COc1cccc2c1C(=O)c1c(O)c3c(c(O)c1C2=O)C[C@@](O)(C(C)=O)C[C@@H]3OC1CC(OC(C)=O)C(OC(C)=O)C(C)O1 (stereo partly specified)
active: [5]; [18] 76% | [8]; [17] 98% | [8]; [18] 96% | [8]; at 50.0 µM 77% | [10]; [17] 96% | [10]; [18] 97% | [11]; [17] 98% | [11]; [18] 97% | [11]; at 50.0 µM 75.7% | [15]; at 50.0 µM 82.7%
inactive: [1]; at 1.2 µM -12% | [1]; at 3.7 µM -7% | [1]; at 11.0 µM 37% | [1]; at 33.0 µM 48% | [1]; at 100.0 µM 40% | [2]; at 1.2 µM -26% | [2]; at 3.7 µM -43% | [2]; at 11.0 µM -46% | [2]; at 33.0 µM -24% | [2]; at 100.0 µM -28% | [3]; at 1.2 µM -11% | [3]; at 3.7 µM -16% | [3]; at 11.0 µM -7% | [3]; at 33.0 µM 7% | [3]; at 100.0 µM 36% | [4]; at 1.2 µM -41% | [4]; at 3.7 µM -51% | [4]; at 11.0 µM -33% | [4]; at 33.0 µM -22% | [4]; at 100.0 µM -11% | [5]; at 1.2 µM -40% | [5]; at 3.7 µM -11% | [5]; [17] 22% | [5]; at 11.0 µM 39% | [5]; at 33.0 µM 51% | [5]; at 50.0 µM 56.2% | [5]; at 100.0 µM 47% | [6]; at 1.2 µM -64% | [6]; at 3.7 µM -46% | [6]; [17] 13% | [6]; at 11.0 µM -34% | [6]; at 33.0 µM -25% | [6]; [18] 41% | [6]; at 50.0 µM 60% | [6]; at 100.0 µM 1% | [7]; at 1.2 µM -35% | [7]; at 3.7 µM -3% | [7]; at 11.0 µM -6% | [7]; at 33.0 µM 10% | [7]; at 100.0 µM 29% | [9]; at 1.2 µM 3% | [9]; at 3.7 µM -2% | [9]; at 11.0 µM 12% | [9]; at 33.0 µM 11% | [9]; at 100.0 µM 19% | [10]; at 50.0 µM 17.3% | [11]; at 1.2 µM -54% | [11]; at 3.7 µM -38% | [11]; at 11.0 µM -50% | [11]; at 33.0 µM -35% | [11]; at 100.0 µM -4% | [12]; at 1.2 µM -23% | [12]; at 3.7 µM -18% | [12]; at 11.0 µM -2% | [12]; at 33.0 µM 0% | [12]; at 100.0 µM 12% | [13]; at 1.2 µM -41% | [13]; at 3.7 µM -37% | [13]; at 11.0 µM -30% | [13]; at 33.0 µM -8% | [13]; at 100.0 µM 18% | [14]; at 1.2 µM -17% | [14]; at 3.7 µM -23% | [14]; at 11.0 µM -14% | [14]; at 33.0 µM -3% | [14]; at 100.0 µM -9% | [15]; [17] 23% | [15]; [18] 62% | [16]; at 1.2 µM -28% | [16]; at 3.7 µM -29% | [16]; at 11.0 µM -16% | [16]; at 33.0 µM -5% | [16]; at 100.0 µM -1%

CCOC(=O)C(Br)C(Br)c1ccccc1Cl (stereo unspecified)
active: [1]; at 11.0 µM 83% | [1]; at 33.0 µM 99% | [1]; at 100.0 µM 99% | [2]; at 33.0 µM 99% | [2]; at 100.0 µM 99% | [3]; at 11.0 µM 96% | [3]; at 33.0 µM 99% | [3]; at 100.0 µM 99% | [4]; at 33.0 µM 99% | [4]; at 100.0 µM 99% | [5]; at 33.0 µM 99% | [5]; [18] 99% | [5]; at 50.0 µM 99.7% | [5]; at 100.0 µM 99% | [6]; at 33.0 µM 99% | [6]; [18] 100% | [6]; at 50.0 µM 99.8% | [6]; at 100.0 µM 99% | [7]; at 33.0 µM 98% | [7]; at 100.0 µM 99% | [8]; [18] 99% | [8]; at 50.0 µM 99.8% | [9]; at 33.0 µM 99% | [9]; at 100.0 µM 99% | [10]; [18] 99% | [10]; at 50.0 µM 99.4% | [11]; at 33.0 µM 98% | [11]; [18] 99% | [11]; at 50.0 µM 99.8% | [11]; at 100.0 µM 99% | [12]; at 11.0 µM 93% | [12]; at 33.0 µM 99% | [12]; at 100.0 µM 99% | [13]; at 11.0 µM 92% | [13]; at 33.0 µM 99% | [13]; at 100.0 µM 99% | [14]; at 11.0 µM 94% | [14]; at 33.0 µM 99% | [14]; at 100.0 µM 99% | [15]; [18] 99% | [15]; at 50.0 µM 99.5% | [16]; at 11.0 µM 89% | [16]; at 33.0 µM 99% | [16]; at 100.0 µM 99%
inactive: [1]; at 1.2 µM 6% | [1]; at 3.7 µM 23% | [2]; at 1.2 µM -4% | [2]; at 3.7 µM 7% | [2]; at 11.0 µM 46% | [3]; at 1.2 µM 24% | [3]; at 3.7 µM 62% | [4]; at 1.2 µM 0% | [4]; at 3.7 µM 14% | [4]; at 11.0 µM 61% | [5]; at 1.2 µM 5% | [5]; at 3.7 µM 17% | [5]; [17] 23% | [5]; at 11.0 µM 68% | [6]; at 1.2 µM 0% | [6]; at 3.7 µM 12% | [6]; [17] 30% | [6]; at 11.0 µM 47% | [7]; at 1.2 µM 0% | [7]; at 3.7 µM 10% | [7]; at 11.0 µM 47% | [8]; [17] 46% | [9]; at 1.2 µM -2% | [9]; at 3.7 µM 3% | [9]; at 11.0 µM 47% | [10]; [17] 13% | [11]; at 1.2 µM -1% | [11]; at 3.7 µM 7% | [11]; [17] 22% | [11]; at 11.0 µM 47% | [12]; at 1.2 µM -2% | [12]; at 3.7 µM 22% | [13]; at 1.2 µM 9% | [13]; at 3.7 µM 23% | [14]; at 1.2 µM 10% | [14]; at 3.7 µM 34% | [15]; [17] 39% | [16]; at 1.2 µM 10% | [16]; at 3.7 µM 29%
